Consider 66 sequences from PubChem BioAssay AID1159506 (National Center for Advancing Translational Sciences (NCATS), 2015).

Whole data set: some 59,000 sequences, median the read-out near -0.00055, cut for the lowest 2% near -2. Many of the other results were omitted from the sample, so the lowest values are more common in it than they were.

The assay can be described thus: Identification of proteins required for the processing of the EWS-FLI1 nascent transcript.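 Further: robust z of luciferase light less the median z of siRNAs with the same seed.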 The note with it: TC32 Ewing sarcoma NR0B1-luc vs CMV-luc (EWS-FLI1 target promoter against control promoter), 48 h; screened at 20 nM (by protocol). Put shortly: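 TC32 Ewing sarcoma cells carrying NR0B1-promoter or CMV-promoter luciferase reporters were reverse-transfected with single siRNAs at 20 nM, three per gene genome-wide. Luminescence was read after 48 h and normalized to non-targeting controls.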
UCUUUGCUAAGCUCGGAGG against RAD51C displayed a seed-corrected z-score of -2.07. Take UAUAGGCCUGCUGAGAUCG against GALT: the seed-corrected z-score was 0.826.

Take UACAAAAACGAUGGCAUCC against CCL17: the seed-corrected z-score is -0.409.

ACAGUUAGUAUUGUACUUG against ZNF280C came in with a seed-corrected z-score of 0.315. Under UAAGUAGAUGGAGGACACC against MRGPRF stands -2.16; under UACGUGAGCUGUGAUGAGC against IRF4, -0.522; under UUUCCUGCACCCAUAAGUC against C11orf58, -0.0639.

Regarding UCCUUUGAUAGCCUCUUCG against ELAVL3, the seed-corrected z-score was -0.214. To UUCCUUAAUGGUGUAUUCG against RIN3 belongs 0.651; to AAUGAUUGCACUAAUCUUC against IK, -3.4; to AACGAAACAAACUUGGUCC against NGEF, 0.943. Under AUCCUUCUUGAAGUCGGCG against OAF stands 2.26; under CAGCCAUCUAGGAUGAGCC against RPL10P8, -0.668. UCUCUUCAUACUUAUUAGC against TEX43 displayed a seed-corrected z-score of -2.3. Under UUUUGCACCUGGGUCCUAC against LRWD1 stands 0.154; under UCCAGUAGCACCAUAGUUC against ZNF449, -0.629. To ACAGAUGUCACACUCGAAG against ZNF581 belongs 0.251. Under AAUGUUAACGAUGAAGAAG against ADRB2 stands 0.292. For the sequence AAUCAGUCAGGUAAAUGCC against ENTPD1, the seed-corrected z-score was 0.248.

UCCUUUAGCACCUUCACCG against RAD23A showed a seed-corrected z-score of -2.73. Under UUAGGGUCCCUCAUCUUCA against LOXL4 stands 0.627; under UGAUUUCUGACCUCCAUUC against TMEM43, 1.18. The sequence AAGGAUACCAUCAUGUAGC against FZD3 came in with a seed-corrected z-score of 0.547. Under UUGGGUGCAAGAAUGUCCA against CHTF18 stands -2.47. To UGAUGCACCAUCACAGUCU against SUSD6 belongs 0.212. The sequence UCCACGUCAAAUUUAUCCC against SPAG1 displayed a seed-corrected z-score of 0.232. UUUGGUUUGAGCAGUCAAG against COMMD1 had a seed-corrected z-score of -2.03. With UAACUUAUCUAAACUACUC against SPAG9, the seed-corrected z-score amounted to -0.547. To UCUUCUCUAAGUCUAGGUC against POM121 belongs 0.532; to AAGGUUGAGAGAUGUAGCU against SPANXA1, 1.05; to AUCUUGGACAGAUAUAAUC against RNF126, -2.4.

Sequence UGAUUGUUGACUGACGAUG against DMXL1 registered a seed-corrected z-score of 1.23. Under UUUGCGAAACUCCAAGUCC against LMNB1 stands -0.159. Under UAUGUACAUGCAGCAGGCC against PVRL4 stands -0.603; under UAGGUAACCAUAGUACUCA against ISY1, -2.1; under AAACCAAUAGGAAUUGACU against HINT3, 0.612. The sequence UACCCAAUAAAGGUCUACC against LMO2 came in with a seed-corrected z-score of 0.642. To UUCUUACACCUGACGAAGC against WNT5B belongs 0.217; to UAUAGUGAAGAGAUAUGCC against ADGRL2, 0.229.

Sequence UUCGGGUCCACUGAUUUCC against CHMP4B gave a seed-corrected z-score of -1.35. To AAGCCUAUGAUGAUCACUG against C3orf52 belongs -0.911; to AAGUCGAUCCAUAACAAUC against AK9, 0.17.

Regarding ACCUUGACCACACUUAUUU against VSTM2L, the seed-corrected z-score came out at -1.03. As to UCUGUUGGUACUGUGCAGG against PPA1, the seed-corrected z-score was -1.37. For UUCGUGAAAGGAUCUGCUG against FRMD4B, the seed-corrected z-score is -0.649. Under UGAUCUGUGACUGCUCUUC against AP2M1 stands -2.2; under UCCAUUGAUAGAACCAUCU against HFE2, -0.476.

In turn, UUAGCUGCCUGGAUAAGCG against CTNNA2 came in with a seed-corrected z-score of -0.541. To AAUGUAUCUAAGCAACUUC against DDIAS belongs -0.473; to UACUUAUCUCUGUCUGUUU against UBE2D3, -1.14; to UGAAGUCGUAGAUCUCACG against PTDSS2, -2.62.

UAAUCAAUCAUAGAGAUAG against GSTO1 displayed a seed-corrected z-score of 0.0812. Under UUCGUGGUCUUGCAGAAGC against LY6D stands -0.178; under UUGUAUACAACCUAUCAAC against B4GALT6, -0.657; under UGCGUUUUUAAGCAUGUGC against RPL17, -2.46. To UCUCAUACUUCCCAUGCCC against LSP1 belongs -0.209; to UGGUUUUAGAGGAAUAGGG against SLC51A, -0.953; to AAUGCUCUCAGUUGAGAUG against C19orf44, -0.0313. To AUAUUUGCAACCUGCAUUC against SPG7 belongs -0.324; to UUGCUUUCGAGACCAGCUC against C11orf16, -2.33; to ACGAUUACAACUUCGAUCC against DOCK7, 1.63. The sequence AAGGUGUUUCGAGUUAUGC against POLR2J gave a seed-corrected z-score of -0.205. Under UGAAGGAUUUGUGACAUAC against ZFP28 stands -0.0712.

As to UAAUCUUUAUUGUCACUAG against GRB7, the seed-corrected z-score is -0.659.

As to AUGGGAAUUAUGUCGGUUG against SCEL, the seed-corrected z-score was determined as 0.236. Under UCAUUGACAUUGGUCACGG against CYP27C1 stands -0.22.
